Reference: PubChem BioAssay (NCI)
About 79,000 compounds went through this panel and 15% of them were active in at least one assay; those are over-represented in the sample as a whole. Activity calls are given as the source filed them. Rule as the data show it: active = growth inhibition above about 70%; inactive = the rest.

Legend:
[1] = NCI Yeast Anticancer Drug Screen. Data for the rad52 strain (AID 147);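 also: 0% = growth of vehicle-treated control cultures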; details: S. cerevisiae rad52 mutant growth inhibition, hits give high values
In short: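 Here a repair-compromised yeast strain receives each compound; its growth is then quantified and normalised to vehicle-only controls.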

[2] = NCI Yeast Anticancer Drug Screen. Data for the wt1 strain (AID 149);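 also: 0% = growth of vehicle-treated wt1 cultures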; details: S. cerevisiae wt1 strain (SPY 50644) growth inhibition, hits give high values
In short: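 Measured: growth of wt1 yeast under compound versus vehicle treatment, reported as inhibition.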

[3] = NCI Yeast Anticancer Drug Screen. Data for the rad50EPP+ strain (AID 151);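 also: 0% = growth of vehicle-treated control cultures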; details: S. cerevisiae rad50 mutant strain, hits give high values
In short: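 Read-out is yeast growth inhibition relative to vehicle; cells used were the rad50EPP+ strain.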

[4] = NCI Yeast Anticancer Drug Screen. Data for the mgt1 strain (AID 153); details: S. cerevisiae mgt1 mutant growth inhibition, hits give high values
In short: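 Measured: inhibition of mgt1 yeast growth by compound, normalized to vehicle-treated cultures.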

[5] = NCI Yeast Anticancer Drug Screen. Data for the rad50 strain (AID 155);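 also: 0% = growth of vehicle-only cultures of the same strain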; details: S. cerevisiae rad50 strain growth inhibition, hits give high values
In short: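 Growth of the mutant yeast was measured after compound exposure and referenced to vehicle-treated cultures.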

[6] = NCI Yeast Anticancer Drug Screen. Data for the mec2-1 strain (AID 157); details: S. cerevisiae mec2-1 strain, hits give high values
In short: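 Using mec2-1 yeast: add compound, measure growth, express inhibition versus vehicle-treated cultures.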

[7] = NCI Yeast Anticancer Drug Screen. Data for the rad14 strain (AID 159);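 also: 0% = growth of vehicle-treated control cultures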; details: S. cerevisiae rad14 strain growth inhibition, hits give high values
In short: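 Here, inhibition of yeast growth was measured after compound exposure, using a strain with a genetic defect in DNA damage repair and vehicle-treated cultures as the reference.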

[8] = NCI Yeast Anticancer Drug Screen. Data for the sgs1 mgt1 strain (AID 161);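 also: 0% = growth of cultures given vehicle only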; details: S. cerevisiae sgs1 mgt1 strain, hits give high values
In short: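 Compounds are added to genetically altered yeast, and growth is compared with cultures given vehicle alone to give percent inhibition.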

[9] = NCI Yeast Anticancer Drug Screen. Data for the CLN2oe strain (AID 163);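 also: 0% = growth of vehicle-only control cultures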; details: S. cerevisiae CLN2oe strain, hits give high values
In short: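 Whole-cell yeast growth assay. A strain engineered for altered cell-cycle control received compound, and inhibition relative to vehicle-treated cultures was recorded.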

[10] = NCI Yeast Anticancer Drug Screen. Data for the cln2 rad14 strain (AID 165);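 also: 0% = growth equal to vehicle treated cultures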; details: S. cerevisiae cln2 rad14 strain, hits give high values
In short: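 Yeast strain cln2 rad14, bearing defects in cell cycle control and DNA repair, serves as the test system; values reflect growth inhibition compared with vehicle.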

[11] = NCI Yeast Anticancer Drug Screen. Data for the bub3 strain (AID 167); details: S. cerevisiae bub3 mutant strain, hits give high values
In short: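 Whole-cell yeast assay. The mutant strain was incubated with compounds, and growth inhibition was determined by comparison with vehicle-treated cells.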

[12] = NCI Yeast Anticancer Drug Screen. Data for the wt2 strain (AID 169);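 also: 0% = growth of vehicle-treated yeast cultures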; details: S. cerevisiae wt2 strain growth inhibition, hits give high values
In short: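 Treated yeast vs. vehicle-treated yeast: growth inhibition determined.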

[13] = NCI Yeast Anticancer Drug Screen. Data for the mlh1 strain (AID 171);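 also: 0% = growth of vehicle-treated control cultures of the same strain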; details: S. cerevisiae mlh1 strain growth inhibition, hits give high values
In short: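 A yeast strain with a defined genetic lesion serves as the test organism. Cultures receive compound or vehicle, and growth is measured.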

[14] = NCI Yeast Anticancer Drug Screen. Data for the sgs1 strain (AID 173);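 also: 0% = growth of vehicle-only control cultures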; details: S. cerevisiae sgs1 mutant, hits give high values
In short: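 A genetically defined yeast mutant is incubated with the test compound, and its growth is compared to that of the same strain given vehicle.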

[15] = NCI Yeast Anticancer Drug Screen. Data for the mlh1 rad18 strain (AID 175); details: S. cerevisiae mlh1 rad18 strain growth inhibition, hits give high values
In short: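 Steps: expose repair-defective yeast to compound; measure growth; express inhibition against vehicle-treated controls.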

[16] = NCI Yeast Anticancer Drug Screen. Data for the rad18 strain (AID 177); details: S. cerevisiae rad18 mutant growth inhibition, hits give high values
In short: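 Measured value is growth inhibition of a yeast strain bearing a DNA repair alteration, referenced to vehicle-treated cells.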

[17] = at 5.0 µM (retest, dose inferred, filed as 0.5)
[18] = at 50.0 µM (retest, dose inferred, filed as 5.0)

Measured: growth inhibition

CCCCN(CCCC)CC(C(C)=O)C(c1ccccc1)c1c(O)c2ccccc2oc1=O (stereo unspecified)
active: [5]; at 50.0 µM 71.3% | [8]; at 50.0 µM 84.2% | [10]; at 50.0 µM 81.5% | [11]; at 50.0 µM 74.5% | [15]; at 50.0 µM 76.8%
inactive: [1]; at 1.2 µM 2% | [1]; at 3.7 µM 3% | [1]; at 11.0 µM 2% | [1]; at 33.0 µM 3% | [1]; at 100.0 µM 2% | [2]; at 1.2 µM 0% | [2]; at 3.7 µM -1% | [2]; at 11.0 µM -1% | [2]; at 33.0 µM -3% | [2]; at 100.0 µM -4% | [3]; at 1.2 µM -7% | [3]; at 3.7 µM -5% | [3]; at 11.0 µM -6% | [3]; at 33.0 µM -8% | [3]; at 100.0 µM -3% | [4]; at 1.2 µM 1% | [4]; at 3.7 µM 2% | [4]; at 11.0 µM 3% | [4]; at 33.0 µM 0% | [4]; at 100.0 µM -1% | [5]; at 1.2 µM 2% | [5]; at 3.7 µM 2% | [5]; [17] 22% | [5]; at 11.0 µM 4% | [5]; at 33.0 µM 3% | [5]; [18] 22% | [5]; at 100.0 µM 1% | [6]; at 1.2 µM 3% | [6]; at 3.7 µM 2% | [6]; [17] 25% | [6]; at 11.0 µM -1% | [6]; at 33.0 µM -1% | [6]; [18] 25% | [6]; at 50.0 µM 69.6% | [6]; at 100.0 µM 5% | [7]; at 1.2 µM 5% | [7]; at 3.7 µM 3% | [7]; at 11.0 µM 2% | [7]; at 33.0 µM -2% | [7]; at 100.0 µM -24% | [8]; [17] 10% | [8]; [18] 10% | [9]; at 1.2 µM 1% | [9]; at 3.7 µM 6% | [9]; at 11.0 µM 5% | [9]; at 33.0 µM -2% | [9]; at 100.0 µM -3% | [10]; [17] 51% | [10]; [18] 51% | [11]; at 1.2 µM 4% | [11]; at 3.7 µM 2% | [11]; [17] 4% | [11]; at 11.0 µM 15% | [11]; at 33.0 µM 22% | [11]; [18] 4% | [11]; at 100.0 µM 6% | [12]; at 1.2 µM 0% | [12]; at 3.7 µM -1% | [12]; at 11.0 µM 0% | [12]; at 33.0 µM -1% | [12]; at 100.0 µM 4% | [13]; at 1.2 µM 0% | [13]; at 3.7 µM -2% | [13]; at 11.0 µM -2% | [13]; at 33.0 µM 1% | [13]; at 100.0 µM -28% | [14]; at 1.2 µM -4% | [14]; at 3.7 µM -6% | [14]; at 11.0 µM -7% | [14]; at 33.0 µM -4% | [14]; at 100.0 µM 9% | [15]; [17] 22% | [15]; [18] 22% | [16]; at 1.2 µM -3% | [16]; at 3.7 µM -9% | [16]; at 11.0 µM -10% | [16]; at 33.0 µM -12% | [16]; at 100.0 µM -8%

Cc1nc2ccccc2cc1C[N+]12CN3CN(CN(C3)C1)C2
active: [1]; at 100.0 µM 90% | [3]; at 100.0 µM 85% | [5]; at 50.0 µM 84% | [5]; at 100.0 µM 85% | [14]; at 100.0 µM 80% | [16]; at 100.0 µM 83%
inactive: [1]; at 1.2 µM 1% | [1]; at 3.7 µM 3% | [1]; at 11.0 µM 6% | [1]; at 33.0 µM 29% | [2]; at 1.2 µM 0% | [2]; at 3.7 µM -2% | [2]; at 11.0 µM 0% | [2]; at 33.0 µM 3% | [2]; at 100.0 µM 20% | [3]; at 1.2 µM 0% | [3]; at 3.7 µM 1% | [3]; at 11.0 µM 1% | [3]; at 33.0 µM 21% | [4]; at 1.2 µM 2% | [4]; at 3.7 µM 5% | [4]; at 11.0 µM 4% | [4]; at 33.0 µM 6% | [4]; at 100.0 µM 36% | [5]; at 1.2 µM 1% | [5]; at 3.7 µM 9% | [5]; [17] -7% | [5]; at 11.0 µM 7% | [5]; at 33.0 µM 25% | [5]; [18] 55% | [6]; at 1.2 µM 2% | [6]; at 3.7 µM 4% | [6]; [17] -2% | [6]; at 11.0 µM 5% | [6]; at 33.0 µM 10% | [6]; [18] 28% | [6]; at 50.0 µM 25.1% | [6]; at 100.0 µM 32% | [7]; at 1.2 µM -2% | [7]; at 3.7 µM 6% | [7]; at 11.0 µM 3% | [7]; at 33.0 µM 11% | [7]; at 100.0 µM 47% | [8]; [17] -6% | [8]; [18] 27% | [8]; at 50.0 µM 47.2% | [9]; at 1.2 µM 1% | [9]; at 3.7 µM 1% | [9]; at 11.0 µM 4% | [9]; at 33.0 µM 6% | [9]; at 100.0 µM 25% | [10]; [17] -30% | [10]; [18] 4% | [10]; at 50.0 µM 19.9% | [11]; at 1.2 µM 4% | [11]; at 3.7 µM 4% | [11]; [17] 6% | [11]; at 11.0 µM 1% | [11]; at 33.0 µM 2% | [11]; [18] 2% | [11]; at 50.0 µM 42% | [11]; at 100.0 µM 26% | [12]; at 1.2 µM 1% | [12]; at 3.7 µM -5% | [12]; at 11.0 µM 4% | [12]; at 33.0 µM 11% | [12]; at 100.0 µM 46% | [13]; at 1.2 µM -1% | [13]; at 3.7 µM 1% | [13]; at 11.0 µM -6% | [13]; at 33.0 µM 4% | [13]; at 100.0 µM 46% | [14]; at 1.2 µM -1% | [14]; at 3.7 µM -2% | [14]; at 11.0 µM 2% | [14]; at 33.0 µM 28% | [15]; [17] -1% | [15]; [18] 39% | [15]; at 50.0 µM 68.2% | [16]; at 1.2 µM -1% | [16]; at 3.7 µM -2% | [16]; at 11.0 µM -2% | [16]; at 33.0 µM 16%
